{"source": "PubChem BioAssay (NCI)", "note": "Compounds without any hit were thinned out: in the full panel of roughly 83,000, 20% have a hit.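 Each cell line was grown in a 96-well plate and treated with one concentration of compound for 48 hours. Values below 10 were considered active.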 Calls of active or inactive are those of the source."}
{"tested_on": "MALME-3M melanoma", "assay": "NCI-60 one-dose screen, 48 h (100 = growth as untreated, 0 = no growth, -100 = all killed)", "conditions": "10 µM unless noted"}
{"molecule": "CC(c1ccc(-n2cccn2)cc1)c1cnc(N2CCc3ccc(C(N)=O)cc3C2)s1", "note": "(configuration not stated)", "growth": "72.4% (inactive)"}
{"molecule": "COc1cc2c(cc1OC)-c1ccc3cc4c(cc3c1N(CCCN1CCCCC1)C2)OCO4", "growth": "76.7% (inactive)"}
{"molecule": "C[C@@H](C[C@H](CCOCc1cccnc1)c1ccccc1)c1cc2ccccc2o1", "growth": "95.5% (inactive)"}
{"molecule": "N#Cc1c(N)n2c(nc1=Nc1ccc([N+](=O)[O-])cc1)sc1cc(Cl)ccc12", "growth": "90.6% (inactive)"}
{"molecule": "C=C1C(=O)O[C@H]2[C@H]1CC/C(C(=O)NCCCCCCCCNC(=O)/C1=C/CC[C@@]3(C)O[C@H]3[C@H]3OC(=O)C(=C)[C@@H]3CC1)=C\\CC[C@@]1(C)O[C@@H]21", "growth": "16.4% (inactive)"}
{"molecule": "O=C(NCCOCCOCCOCCNC(=O)c1cc2c(o1)C(=O)c1ccccc1C2=O)NC12CC3CC(CC(C3)C1)C2", "growth": "-94.5% (active)"}
{"molecule": "CCOc1ccc2nc(-c3cccc(OCC(=O)NC(C)C)c3)nc(Nc3ccc(-c4cn[nH]c4)cc3)c2c1", "growth": "-66% (active)"}
{"molecule": "CSc1ncc(C)c(Nc2ccc(Cl)cc2)n1", "growth": "122% (inactive)"}
{"molecule": "O=C1CCC(N2C(=O)c3cccc(NCCCC4CCN(CCNC(=O)c5cc6c(o5)C(=O)c5ccccc5C6=O)CC4)c3C2=O)C(=O)N1", "note": "(configuration not stated)", "growth": "-99.2% (active)"}
{"molecule": "CCOC(=O)C1C(=O)C=C(c2cnccn2)CC1c1ccc(OC)c(OC)c1", "note": "(configuration not stated)", "growth": "100% (inactive)"}
{"molecule": "OC(CBr)c1ccnc2ccccc12", "note": "(configuration not stated)", "growth": "96.3% (inactive)"}
{"molecule": "O=C1N(c2ccccc2)C(=S)N[C@]12[C@H](c1ccccc1)C1CCCN1[C@]21C(=O)NC2C=CC(Cl)=C[C@H]21", "note": "(some centres not stated)", "growth": "97% (inactive)"}
